Our source for the z-score values is PubChem BioAssay.

A short description of the experiment: resazurin metabolic signal in HepG2 cells – cell-based, resazurin fluorescence, 24 h, PK04 Diversity Set, profiling panel (AID 1172). Also: test concentration not given here. The settings on record: HepG2 viability, higher = more signal. In general terms: Resazurin is reduced to fluorescent resorufin, in cell work by metabolically active cells.
Turning to `COC(=O)[C@@]1(Cc2ccc(F)cc2)[C@H]2c3cc(C(=O)N(C)C)n(Cc4ccc(O)c(OC)c4)c3C[C@H]2CN1C(=O)c1ccccc1`, the z-score was -0.338.

Turning to `CO[C@H]1O[C@H](CO)[C@@H](OC(=O)Nc2cccc(F)c2)[C@H](OC(=O)Nc2ccccc2-c2ccccc2)[C@H]1OC(=O)Nc1ccccc1-c1ccccc1`, the z-score is -4.61.

The compound `C=C(CCCC)/C(=C/C[C@H](OC(C)=O)c1ccc(OCCO)cc1)c1cc(C(=O)OC)ccc1OC` registered a z-score of 0.757.

In the case of `COCCCNC(=O)[C@@]1(Sc2ccc(C)cc2)CC(=O)N(Cc2ccccc2Cl)[C@@H]1c1ccc(CO)cc1I`, the z-score was determined as 0.0727.

`COc1cccc(/C=C(\C#N)C(=O)Nc2c(C)n(C)n(-c3ccccc3)c2=O)c1` registered a z-score of 0.665.

`CS(=O)(=O)CCOC(=O)C1=CC(CCCO)=CC(C2CC2)N(Cc2cccc(OC(F)(F)F)c2)C=C1C(=O)OCCS(C)(=O)=O` (stereo unspecified) had a z-score of 0.0407.

`COc1ccc(C#Cc2ccc3c(c2)[C@]2(C(=O)N3)[C@H](C(=O)Nc3nc4ccccc4s3)[C@H]3C(=O)O[C@H](c4ccccc4)[C@H](c4ccccc4)N3[C@@H]2c2ccccc2OCCO)cc1` came in with a z-score of 0.154.

For the compound `C=C[C@@H](C)[C@@H](OC(=O)Nc1ccc(SC)cc1)c1ccc(OCCO)cc1`, the z-score worked out at 0.627.

With `CC(=O)N1CC(C(O)C2C=CC3C(=O)NC(=O)C3N2Nc2ccc(Cl)cc2Cl)c2ccccc21` (stereo unspecified), the z-score is -1.59.

Take `CC(C)C[C@@H]1NC(=O)[C@H]2C[C@@H](C(=O)NCCCCCN)[C@@H](c3cccc(OCCO)c3)N2C1=O`: the z-score is -0.604.

On to `C=C(/C(=C/C[C@@H](OC(C)=O)c1ccc(CO)o1)c1cc(C(=O)OC)ccc1OC)C(C)C`, for which the z-score was -0.0187.
